Measurements from ChEMBL document CHEMBL3433997, “St. Jude Leishmania screening dataset” (2016).

These molecules were tested against Glucose transporter (Leishmania mexicana) (UniProt O61059) (assay: ST_JUDE_LEISH: Cytotoxicity at 2uM final concentration against transgenic Leishmania Mexicana promastigotes LmGT2 that are glucose transport deficient and complemented with the L. Mexicana glucose transporter 2. Activity is measured by DNA content using SYBR green in vitro).
Format: functional

SMILES	inhibition [%]
O=C(NCc1ccc(C(=O)NC2CCCCCC2)cc1)c1ccc(O)c(-c2ccc(Cl)c(Cl)c2)c1	0.44
CC(C)(C)c1cc(C(=O)Nc2cccnc2)cc(C(=O)Nc2cccnc2)c1	2.38
Cc1ccc(NC(=O)Nc2ccc(S(=O)(=O)c3ccc(NC(=O)Nc4ccc(C)c(Cl)c4)cc3)cc2)cc1Cl	1.78
Cn1cnc(CCNC(=O)c2cccc(-c3cccc(-c4nc5cc(C(F)(F)F)ccc5[nH]4)c3)c2)c1	-2.49
Cc1nc(Nc2ccc(F)cc2)nc(N2CCc3ccccc3C2C)c1CO (centres undefined)	1.5
O=C(Nc1cc(Cl)ccc1O)c1cnn2c(C(F)(F)F)cc(-c3cccs3)nc12	3.63
O=C(NCCCNc1ccnc2cc(Cl)ccc12)c1ccccc1F	4.23
Cc1c(F)cc(C(=O)NC2CC2)cc1-c1ccc2c(cnn2S(=O)(=O)c2ccc(F)c(F)c2)c1	5.54
CCc1nc(N)nc(N)c1-c1ccc2c(c1)CCCC2	2
CCCCSc1ccc2nc(-c3c[nH]c4ccc(C#N)cc34)cn2c1	3.81
NC(=O)C1Cc2ccccc2CN1CC(=O)Nc1ccccc1Sc1ccccc1 (centres undefined)	2.18
Cc1ccc2ccncc2c1N	6.36
O=c1cc(NCCC(CNCc2ccoc2)NCc2cc(Br)cc(Br)c2)[nH]c2ccccc12 (centres undefined)	9.4
Cc1cc(N[C@@H](CC(C)C)C(=O)NCCc2ccccc2)nc(Nc2ccccc2)n1	2.63
CCN(CC)CCCC(C)Nc1nc(C=Cc2ccc(Br)cc2)nc2cc(Cl)ccc12 (centres undefined)	10.2
O=C(/C=C/c1ccc(Cl)c(Cl)c1)NCCCCCN1CCC(NC(=O)Nc2ccc3c(c2)OCO3)CC1	4.27
O=C(/C=C/c1ccc(Cl)c(Cl)c1)NCCCCCN1CCC(c2c[nH]c3ccccc23)CC1	3.63
Cc1cc(-c2ccc3c(c2)CC[C@@H](N[C@@H](C)c2ccccc2)C3)cnc1N	2.23
COc1ccc2cc(-c3nc(-c4c(Cl)cccc4Cl)[nH]c3-c3ccnc(NCCCN4CCN(C)CC4)c3)ccc2c1	-5.14
CC1(C)NC(N)=NC(=N)N1OCCCCOc1ccccc1	-0.45

SMILES	inhibition [%]
Cc1[nH]c(C)c(-c2ccc(Oc3ccc(Cl)cc3)cc2)c(=O)c1Br	-0.13
COc1ccc2nccc(N3CCC(CCNCc4ccc5c(n4)NC(=O)CS5)CC3)c2n1	7.97
Cc1c(C)c2c(c(C)c1O)CC[C@](C)(C(=O)N1CCC(CCN3CCC(c4c[nH]c5ccccc45)CC3)CC1)O2	-0.6
COc1ccccc1C1CCN(CCCCNC(=O)c2ccc(/C=C/c3cc(Cl)cc(Cl)c3)cc2)CC1	1.77
Cc1cc(NC(=O)CCCN2CCN(c3cccc(Cl)c3Cl)CC2)ccc1N1CCN(C(C)C)CC1	4.97
Cc1ccc(-c2cnc(N)c3cc(-c4ccnc(N)n4)ccc23)cc1	-1.88
COc1ccc2nc(Nc3nc4cnccc4[nH]3)sc2c1	5.34
CN1CCC[C@H]1COc1ccc(CN2CC[C@H](NC(=O)c3ccc(Cl)c(Cl)c3)C2)cc1Br	1.89
CN1CCCc2ccc(NC(=O)C=Cc3ccc(-c4ccc(F)cc4F)o3)cc2C1	2.73
N#Cc1ccc2c(c1)CCN(CCC1CCC(NC(=O)/C=C/c3cnc4ccccc4c3)CC1)CC2 (centres undefined)	3.67
CC(=O)Nc1ccc2[nH]cc(C3CCN(CC4CCC(NC(=O)/C=C/c5ccc(Cl)c(Cl)c5)CC4)CC3)c2n1 (centres undefined)	-2.32
Cc1noc(C)c1-c1ccc2c(Nc3ccccc3N3CCOCC3)c(C(=O)NCc3ccccc3)cnc2c1	1.84
COc1cc(Nc2ncnc3cc(OC)c(OC)cc23)cc([N+](=O)[O-])c1	-0.41
NC(=O)c1c(Cl)nc2ccccc2c1Cl	4.04
COc1ccc(NC(=O)Nc2cccc(-c3ccc(-c4nc5cc(C(F)(F)F)ccc5[nH]4)cc3)c2)cc1	-2.91
Cc1cccc2nc(-c3cccc(-c4ccc(CN5CCC(C(N)=O)CC5)cc4)c3)[nH]c12	9.06
CC(C)Sc1nc2c(c(=O)n1Cc1ccco1)C1(CCCCC1)Cc1ccccc1-2	1.54
CCCCCCCNCCNc1cc(C)nc2ccccc12	2.79
Cc1cccc2nc(-c3ccc(-c4cccc(CNCc5ccccc5)c4)cc3)[nH]c12	6.25
